The campaign covered roughly 420,000 compounds. About 64,000 (15%) were called active. Not shown: some 27% with an inconclusive outcome. The list is a sample of the results. Unmarked numbers belong to inactive results. Calls come from the whole dose curve; as a rule, active = well fitted inhibition curve with a large enough effect; inconclusive = small, poorly fitted or top-dose-only effect; inactive = flat fitted curve, though single readings scatter.
experiment: qHTS for Inhibitors of human tyrosyl-DNA phosphodiesterase 1 (TDP1): qHTS in cells in absence of CPT; conditions: DT40 Tdp1-/- hTDP1 cells, no CPT, ATP luminescence, 48 h; activity change, negative = growth inhibition: at 46.2 µM (top of the series); note: nearly all actives have a fitted effect of over 55% in size
Outline: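 DT40 Tdp1-/-;hTDP1 cells, no CPT (DMSO vehicle only), 400 cells/well; compounds pin-transferred; ≥48 hr, 37 °C; CellTiter-Glo 30 min RT dark, luminescence read.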
% is set by controls: 0 for no effect and ±100 for the full control effect; potency is the fitted concentration of half-maximal effect.

Compound	activity change, negative = growth inhibition [%]	Potency
CN(C)/C=C/c1c(C#N)c(=O)ncn1Cc1ccccc1	11.3	
COc1ccc2ccn(C)c2c1		inactive
Cc1cccc(N=C2NC(=O)/C(=C/c3cn(C)c4ccccc34)S2)c1		16.4 µM (active)
CCN(c1ncnc2c1cnn2-c1ccc(C)cc1)C1CCCCC1	7.61	
COc1ccc(C2NC(=O)c3ccccc3N2)cc1 (centres undefined)	-29.5	
O=C1NC(c2ccccc2)Cc2ccncc21 (centres undefined)	-29.1	
CSCCC(NC(=O)COc1ccccc1)C(=O)OCc1ccc(Cl)cc1 (centres undefined)	-13.5	
CCc1ccc(CN2C(=O)c3ccccc3C2C(=O)NCC2CCCO2)cc1 (centres undefined)	8.07	
CC1CCN(C(=O)c2ccccc2NC(=O)Cc2ccccc2)CC1	9.05	
COc1ccccc1N(CC(=O)N1CCCCC1)S(=O)(=O)c1ccccc1	-24.2	
Cn1ncc(Br)c1C(=O)NC1CCCC1	-4.22	
CCCCOP(=O)(c1ccc(N(C)C)cc1)C(O)c1cc(OC)ccc1OC (centres undefined)	1.13	
COc1ccc(NC(=O)c2sc3nc(C)nc(N4CCN(c5ccccn5)CC4)c3c2C)c(OC)c1		11.6 µM (active)
S=c1[nH]nc(Nc2ccccc2)s1	-28.6	
Nc1nc2[nH]c(=O)c(=O)[nH]c2c(=O)[nH]1	15.7	
COc1cc(SC)ccc1C(=O)NNC(=O)C1COc2ccccc2O1 (centres undefined)	-5.11	
CC1=C(C(=O)OC(C)(C)C)C(c2ccc(Br)cc2)NC(=O)N1CCCC(=O)O (centres undefined)	-1.02	
COC(=O)[C@H](CC(C)C)NC(=O)N1CCCCC1C (some centres undefined)	3.98	
CCOC(=O)[C@H]1[C@H]2COc3ccc(Br)cc3[C@@H]2N2C(=O)CN(C)C(=O)[C@@]12C	-2.51	
CC(C)c1ccc(NC(=O)C2CCN(c3nc(-c4ccc(C(C)C)cc4)no3)CC2)cc1		13 µM (active)
CCS(=O)(=O)N1CCCC(C(=O)NCc2ccc(C)cc2)C1 (centres undefined)	-1.29	
C=CCNC(=O)c1ccc2nc(-c3ccco3)c(-c3ccco3)nc2c1		11.2 µM (active)
Cc1cccc(OCCSc2nc3ccccc3n2CC(=O)N2CCCCC2)c1C		23.1 µM (active)
O=C(O)c1cc2ccccc2c(=O)s1	-6.59	
C/C(N)=C(/C#N)C(=O)COC(=O)C1CCN(C(=O)c2ccc(Cl)cc2)CC1	-29.6	
COc1ccc(-c2nc3c4ccccc4n(CC(=O)Nc4ccc(C(C)=O)cc4)c(=O)n3n2)cc1	-1.26	
Cn1nccc1C(=O)NCC1CCC2(CCN(Cc3c(O)ccc4ccccc34)CC2)O1 (centres undefined)	-21.7	
Cc1cccc(OCc2nnc(SCC(=O)N3CCN(C(=O)c4ccco4)CC3)n2C)c1C	-13.6	
CCC(c1nnnn1Cc1ccco1)N(CCc1ccccc1)Cc1cc2ccc(OC)cc2[nH]c1=O (centres undefined)		29.1 µM (active)

Source: PubChem BioAssay AID686978 (National Center for Advancing Translational Sciences (NCATS), 2013)
